{
  "source": "the supplement of paper PMC6555819",
  "data": [
    {"system": "THRa:RXRa (NR concentration 90 nM, RXRa partner concentration 90 nM)", "assay": "PBM binding z-score (relative to random genomic background probes); higher = stronger binding; sequences stand for … in GC…GCGATTGACAGCGTAGAATGAAGG", "procedure,_shortened": "(§1)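 Custom Agilent 4×180K protein-binding microarrays carried double-stranded probes, each with a 34-nt variable region. These regions held direct-repeat seeds, single-nucleotide variants, half-site ablations and random human genomic background sequences. Ligand-free nuclear receptor dimers were incubated on the arrays for 1 h, antibodies against each partner (one per run) detected binding, and scanned fluorescence was regression-normalized. Binding z-scores take the random background probes as reference.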", "values": [
      {"sequence": "CCTTACGGGTCACGAGGTTATAGCTCGACGAGCG", "PBM binding z-score": 3.73},
      {"sequence": "ACTTACGGGTCAACGAGGTGATAGCACGCGTATA", "PBM binding z-score": 3.86},
      {"sequence": "CGAACTAGGTCATTGACAGGTCAGTGAATAGTAA", "PBM binding z-score": 3.32},
      {"sequence": "GGAACGAGGGCATTGGAGTTGATAGCATGGCGAT", "PBM binding z-score": 1.9},
      {"sequence": "TCTATTAATTGAAGGGCAACCGACGAGTCCGTTT", "PBM binding z-score": 0.258},
      {"sequence": "TTTATTAGTTGATTAGGGCAACCGAAACAGCGGA", "PBM binding z-score": 0.999},
      {"sequence": "CGAACGAGGTCAAGGACAGTGAATCTCCGCACGC", "PBM binding z-score": 4.43},
      {"sequence": "GCTCGGAGGACAAGGTTAGAGCTTTGTCCGTAGA", "PBM binding z-score": 1.28},
      {"sequence": "CCTACTGGGCCAGTCAGAGGTCATTGATCATATG", "PBM binding z-score": 2.94},
      {"sequence": "CTCAAAAGGTCGGTTGAGGTGAGTATACGGATAA", "PBM binding z-score": 5.22},
      {"sequence": "AGTCAAAGTTCAGGATGAGGTAACGTAAAGCACG", "PBM binding z-score": 4.21},
      {"sequence": "ATCTCTAGCTAAAGATAGTTCAGTGAATGCAAAT", "PBM binding z-score": 0.114},
      {"sequence": "CAAACTAGGTCAAAGGTCACAGTCGAGCCAACCA", "PBM binding z-score": 5.02},
      {"sequence": "ATATGTAGGTTACATCCGGGTTATTCAGGCTATG", "PBM binding z-score": 2.18},
      {"sequence": "ATATGTAGGTTAGCTGGGGTCATTTAGACTAGGC", "PBM binding z-score": 5.36},
      {"sequence": "CCAGACATGTGAGAAGGTAACTCAGCCTCGATTA", "PBM binding z-score": -0.0389},
      {"sequence": "TCTCGGACGACACGAAAGGTCAGAGCTCGACATC", "PBM binding z-score": 2.77},
      {"sequence": "CGTCCAAGGTCAAAGCTCAGTGAAGAGATGACGG", "PBM binding z-score": 3.63},
      {"sequence": "ATCTCTAGGTAAAAGTTAAGTGAATCCCGAGGAT", "PBM binding z-score": 0.344},
      {"sequence": "TCTAGATGGTCAAAGGTCACACACTCGAAATGCG", "PBM binding z-score": 3.96},
      {"sequence": "GGAACGAGGGCATTCGAGTTGTTAGCATGGCGAT", "PBM binding z-score": 2.06},
      {"sequence": "CCTTACGGGTCAAAGTTATAGCACGGGTGGTACG", "PBM binding z-score": 2.3},
      {"sequence": "GCATATAGCTAATACAAGGTGAAAGTCCGATTGT", "PBM binding z-score": 1.43},
      {"sequence": "CCTCGGAGGACAGGAGGTCAGAGCTGTCCGCTTT", "PBM binding z-score": 2.67},
      {"sequence": "AATACATGGTCATCGTAGGCCAGAGTACGCACAG", "PBM binding z-score": 1.25},
      {"sequence": "CCTACTGGGCCAGCAGGTCATTGATATCAACGTT", "PBM binding z-score": 1.86},
      {"sequence": "GCTAGCAGGTCATTTGGGTCACTCAATGACGGGC", "PBM binding z-score": 3.74},
      {"sequence": "CCGAGTAGGTTAGGGGGCATTCAGGCAACGGTGA", "PBM binding z-score": 2.4},
      {"sequence": "CAAACTAGGTCAAGGTGAAAGTCGGTTTGTGCCA", "PBM binding z-score": 3.49},
      {"sequence": "ATCTGTAGGTTAGCTGGGGTCATTCAGACTAGGC", "PBM binding z-score": 5.16},
      {"sequence": "ATATGTAGATTAGCTGGGGTCATTCAGACTAGGC", "PBM binding z-score": 4.26},
      {"sequence": "ACAGACAGGTGATGAAGGAAACTCAGGCTATCAT", "PBM binding z-score": 0.154},
      {"sequence": "CAAACTAGGTCACCGGAAGGTCTAAGTCCGCATG", "PBM binding z-score": 3.88},
      {"sequence": "CTAACTAGGTCAGAACAGGACAGTGAAGGATGAT", "PBM binding z-score": 3.55},
      {"sequence": "TCTAGCAGGCCAGAGTGTCACTCAAGAGGTACGG", "PBM binding z-score": -0.304},
      {"sequence": "ATCTCTAGGTAAGACGCAGTTCAGTGAAGAACGC", "PBM binding z-score": 0.223},
      {"sequence": "TCATACAGGTAAAGGTGAAAGTCGAACGATATGA", "PBM binding z-score": 1.46},
      {"sequence": "ACTATTAGTTGATTTAGGGCAACCGATACGACGC", "PBM binding z-score": 1.52},
      {"sequence": "TCATATAGGTAAAAGGTGAAACTCGGTGTGGTAA", "PBM binding z-score": 2.16},
      {"sequence": "AATACAGGGTCACTAGTCCAGAGTAGGTACGAAT", "PBM binding z-score": 3.31}
    ]},
    {"system": "THRa homodimer (NR concentration 90 nM)", "assay": "PBM binding z-score (relative to random genomic background probes); higher = stronger binding; sequences stand for … in GC…GCGATTGACAGCGTAGAATGAAGG", "procedure,_shortened": "as §1", "values": [
      {"sequence": "CCTTACGGGTCACGAGGTTATAGCTCGACGAGCG", "PBM binding z-score": 0.989},
      {"sequence": "ACTTACGGGTCAACGAGGTGATAGCACGCGTATA", "PBM binding z-score": 0.952},
      {"sequence": "CGAACTAGGTCATTGACAGGTCAGTGAATAGTAA", "PBM binding z-score": 0.924},
      {"sequence": "GGAACGAGGGCATTGGAGTTGATAGCATGGCGAT", "PBM binding z-score": -0.24},
      {"sequence": "TCTATTAATTGAAGGGCAACCGACGAGTCCGTTT", "PBM binding z-score": 0.559},
      {"sequence": "TTTATTAGTTGATTAGGGCAACCGAAACAGCGGA", "PBM binding z-score": 0.89},
      {"sequence": "CGAACGAGGTCAAGGACAGTGAATCTCCGCACGC", "PBM binding z-score": 3.19},
      {"sequence": "GCTCGGAGGACAAGGTTAGAGCTTTGTCCGTAGA", "PBM binding z-score": -0.0516},
      {"sequence": "CCTACTGGGCCAGTCAGAGGTCATTGATCATATG", "PBM binding z-score": 1.03},
      {"sequence": "CTCAAAAGGTCGGTTGAGGTGAGTATACGGATAA", "PBM binding z-score": 1.15},
      {"sequence": "AGTCAAAGTTCAGGATGAGGTAACGTAAAGCACG", "PBM binding z-score": 1.73},
      {"sequence": "ATCTCTAGCTAAAGATAGTTCAGTGAATGCAAAT", "PBM binding z-score": -0.112},
      {"sequence": "CAAACTAGGTCAAAGGTCACAGTCGAGCCAACCA", "PBM binding z-score": 2.38},
      {"sequence": "ATATGTAGGTTACATCCGGGTTATTCAGGCTATG", "PBM binding z-score": 1.08},
      {"sequence": "ATATGTAGGTTAGCTGGGGTCATTTAGACTAGGC", "PBM binding z-score": 3},
      {"sequence": "CCAGACATGTGAGAAGGTAACTCAGCCTCGATTA", "PBM binding z-score": 0.447},
      {"sequence": "TCTCGGACGACACGAAAGGTCAGAGCTCGACATC", "PBM binding z-score": 0.521},
      {"sequence": "CGTCCAAGGTCAAAGCTCAGTGAAGAGATGACGG", "PBM binding z-score": 2.02},
      {"sequence": "ATCTCTAGGTAAAAGTTAAGTGAATCCCGAGGAT", "PBM binding z-score": -0.106},
      {"sequence": "TCTAGATGGTCAAAGGTCACACACTCGAAATGCG", "PBM binding z-score": 1.9},
      {"sequence": "GGAACGAGGGCATTCGAGTTGTTAGCATGGCGAT", "PBM binding z-score": -0.524},
      {"sequence": "CCTTACGGGTCAAAGTTATAGCACGGGTGGTACG", "PBM binding z-score": -0.124},
      {"sequence": "GCATATAGCTAATACAAGGTGAAAGTCCGATTGT", "PBM binding z-score": 0.866},
      {"sequence": "CCTCGGAGGACAGGAGGTCAGAGCTGTCCGCTTT", "PBM binding z-score": 0.822},
      {"sequence": "AATACATGGTCATCGTAGGCCAGAGTACGCACAG", "PBM binding z-score": -0.339},
      {"sequence": "CCTACTGGGCCAGCAGGTCATTGATATCAACGTT", "PBM binding z-score": 0.347},
      {"sequence": "GCTAGCAGGTCATTTGGGTCACTCAATGACGGGC", "PBM binding z-score": 1.48},
      {"sequence": "CCGAGTAGGTTAGGGGGCATTCAGGCAACGGTGA", "PBM binding z-score": 1.37},
      {"sequence": "CAAACTAGGTCAAGGTGAAAGTCGGTTTGTGCCA", "PBM binding z-score": 2.52},
      {"sequence": "ATCTGTAGGTTAGCTGGGGTCATTCAGACTAGGC", "PBM binding z-score": 3.21},
      {"sequence": "ATATGTAGATTAGCTGGGGTCATTCAGACTAGGC", "PBM binding z-score": 3.01},
      {"sequence": "ACAGACAGGTGATGAAGGAAACTCAGGCTATCAT", "PBM binding z-score": 0.0695},
      {"sequence": "CAAACTAGGTCACCGGAAGGTCTAAGTCCGCATG", "PBM binding z-score": 2.22},
      {"sequence": "CTAACTAGGTCAGAACAGGACAGTGAAGGATGAT", "PBM binding z-score": 0.222},
      {"sequence": "TCTAGCAGGCCAGAGTGTCACTCAAGAGGTACGG", "PBM binding z-score": -1.19},
      {"sequence": "ATCTCTAGGTAAGACGCAGTTCAGTGAAGAACGC", "PBM binding z-score": -0.325},
      {"sequence": "TCATACAGGTAAAGGTGAAAGTCGAACGATATGA", "PBM binding z-score": 0.0499},
      {"sequence": "ACTATTAGTTGATTTAGGGCAACCGATACGACGC", "PBM binding z-score": 0.806},
      {"sequence": "TCATATAGGTAAAAGGTGAAACTCGGTGTGGTAA", "PBM binding z-score": 0.677},
      {"sequence": "AATACAGGGTCACTAGTCCAGAGTAGGTACGAAT", "PBM binding z-score": 1.32}
    ]}
  ]
}
